Assay results taken from PubChem BioAssay (EPA / NIEHS).
Some structures have more than one record in an assay (separate samples or runs), and their calls can disagree. The source made the active and inactive calls. Rule for the calls: active = hit-call score of the fitted dose curve at least 0.9, where 1 is the maximum; inactive = score below 0.9.

Legend:
[1] = read-out: Matrix Metallopeptidase 1 (MMP1), MMP1 (gene 4312); assay: BSK_hDFCGF_MMP1: BioMAP Diversity Plus: hDFCGF Assay for Matrix Metallopeptidase 1 (MMP1) Biomarker Activity (AID 2283064); details: primary human foreskin fibroblasts; actives raise or lower the signal
Procedure, shortened: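 Primary human foreskin fibroblasts exposed to chemicals for 24 h; MMP1 measured by ELISA. Cytotoxicity tracked by SRB staining in parallel cultures; bidirectional fit relative to DMSO.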

[2] = read-out: Plasminogen activator inhibitor-1 (PAI1), SERPINE1 (gene 5054); assay: BSK_hDFCGF_PAI1: BioMAP Diversity Plus: hDFCGF Assay for Plasminogen activator inhibitor-1 (PAI1) Biomarker Activity (AID 2283066); details: primary human foreskin fibroblasts; actives raise or lower the signal
Procedure, shortened: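 Human foreskin fibroblasts in the hDFCGF system were dosed with compound for 24 h; PAI-1 was quantified by ELISA. Bidirectional curve fitting used DMSO as negative control and baseline.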

[3] = read-out: Intercellular Adhesion Molecule 1 (ICAM1), ICAM1 (gene 3383); assay: BSK_KF3CT_ICAM1: BioMAP Diversity Plus: KF3CT Assay for Intercellular Adhesion Molecule 1 (ICAM1) Biomarker Activity (AID 2283067); details: primary human keratinocytes with fibroblasts; actives raise or lower the signal
Procedure, shortened: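 Cell-surface ICAM-1 was measured by ELISA 24 h after dosing primary human skin keratinocytes co-cultured with fibroblasts. Parallel SRB staining tracked overt cytotoxicity. Gain or loss of signal was fitted relative to DMSO.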

[4] = read-out: Interferon-gamma inducible Protein 10 (IP10), CXCL10 (gene 3627); assay: BSK_KF3CT_IP10: BioMAP Diversity Plus: KF3CT Assay for Interferon-gamma inducible Protein 10 (IP10) Biomarker Activity (AID 2283068); details: primary human keratinocytes with fibroblasts; actives raise or lower the signal
Procedure, shortened: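 In a primary skin co-culture of keratinocytes and fibroblasts, IP-10 is quantified by ELISA at 24 h after dosing. SRB staining of parallel wells monitors overt toxicity. Curves are fitted both directions against DMSO.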

[5] = BSK_KF3CT_SRB: Viability Assessment in the BioMAP Diversity Plus: KF3CT Assay (AID 2283069); details: primary human keratinocytes with fibroblasts;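 note: total protein by sulforhodamine B staining as a cytotoxicity measure; read 24 h after compound addition; fitted for both signal gain and loss against DMSO baseline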
Procedure, shortened: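 Human keratinocyte and foreskin fibroblast co-culture exposed to chemical for 24 h. Total protein measured in parallel cultures by 0.1% sulforhodamine B staining after 10% TCA fixation, read at 560 nm; bidirectional fit relative to DMSO.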

[6] = read-out: Interleukin-1 alpha (IL1a), IL1A (gene 3552); assay: BSK_KF3CT_IL1a: BioMAP Diversity Plus: KF3CT Assay for Interleukin-1 alpha (IL1a) Biomarker Activity (AID 2283070); details: primary human keratinocytes with fibroblasts; actives raise or lower the signal
Procedure, shortened: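 Primary human keratinocyte plus foreskin fibroblast co-culture, dosed and measured at 24 h in 96-well plates. IL-1a level quantified by ELISA; bidirectional fit relative to DMSO.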

[7] = read-out: TIMP metallopeptidase inhibitor 2 (TIMP2), TIMP2 (gene 7077); assay: BSK_KF3CT_TIMP2: BioMAP Diversity Plus: KF3CT Assay for TIMP metallopeptidase inhibitor 2 (TIMP2) Biomarker Activity (AID 2283071); details: primary human keratinocytes with fibroblasts; actives raise or lower the signal
Procedure, shortened: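 Human primary keratinocyte/foreskin fibroblast co-culture dosed with chemical and sampled at 24 h. TIMP-2 levels quantified by ELISA; bidirectional fitting against DMSO negative control as baseline.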

[8] = read-out: C-C motif chemokine 2 (Homo sapiens) (UniProt P13500); assay: BSK_KF3CT_MCP1: BioMAP Diversity Plus: KF3CT Assay for Monocyte Chemoattractant Protein 1 (MCP1/CCL2) Biomarker Activity (AID 2283073); details: primary human keratinocytes with fibroblasts; actives raise or lower the signal
Procedure, shortened: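 ELISA read-out of MCP-1, 24 h post-dose, in primary human skin keratinocytes co-cultured with fibroblasts. Parallel SRB staining monitors cytotoxicity; changes fitted both directions relative to DMSO.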

[9] = read-out: urokinase plasminogen activator (uPA), PLAU (gene 5328); assay: BSK_KF3CT_uPA: BioMAP Diversity Plus: KF3CT Assay for urokinase plasminogen activator (uPA) Biomarker Activity (AID 2283075); details: primary human keratinocytes with fibroblasts; actives raise or lower the signal
Procedure, shortened: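 Primary human keratinocyte/foreskin fibroblast co-culture exposed to chemical; uPA measured by ELISA at 24 h. Bidirectional fit versus DMSO, with parallel SRB total-protein staining for cytotoxicity.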

[10] = read-out: CD40, CD40 (gene 958); assay: BSK_LPS_CD40: BioMAP Diversity Plus: LPS Assay for CD40 Biomarker Activity (AID 2283076); details: primary human HUVEC with PBMC; actives raise or lower the signal
Procedure, shortened: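 In the LPS system of human endothelial cells with peripheral blood mononuclear cells, CD40 levels were read by ELISA 24 h post-treatment. Signal changes in either direction were fitted against the DMSO baseline, with parallel SRB protein staining.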

[11] = read-out: E-selectin (Homo sapiens) (UniProt P16581); assay: BSK_LPS_Eselectin: BioMAP Diversity Plus: LPS Assay for Eselectin Biomarker Activity (AID 2283077); details: primary human HUVEC with PBMC; actives raise or lower the signal
Procedure, shortened: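 E-selectin ELISA on LPS-stimulated endothelial cell/PBMC co-cultures, read 24 h post-treatment; gains and losses fitted against DMSO. Parallel SRB staining (0.1% SRB after 10% TCA fixation, 560 nm) flags overt cytotoxicity.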

[12] = read-out: Interleukin-8 (IL8), CXCL8 (gene 3576); assay: BSK_LPS_IL8: BioMAP Diversity Plus: LPS Assay for Interleukin-8 (IL8) Biomarker Activity (AID 2283078); details: primary human HUVEC with PBMC; actives raise or lower the signal
Procedure, shortened: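 ELISA read-out of IL-8 after 24 h chemical treatment of LPS-activated endothelial/PBMC human primary co-cultures. Changes either up or down relative to DMSO; overt cytotoxicity checked by sulforhodamine B staining in parallel wells.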

[13] = BSK_LPS_SRB: Viability Assessment in the BioMAP Diversity Plus: LPS Assay (AID 2283079); details: primary human HUVEC with PBMC;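 note: total protein by sulforhodamine B absorbance as a cytotoxicity measure; measured one day after compound addition; fitted in both directions against DMSO so loss or gain of signal counts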
Procedure, shortened: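 SRB viability endpoint: cells fixed with 10% TCA, stained with 0.1% SRB, read at 560 nm, 24 h post-dose. HUVEC/PBMC co-culture; signal change in either direction scored relative to DMSO.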

[14] = read-out: Interleukin-1 alpha (IL1a), IL1A (gene 3552); assay: BSK_LPS_IL1a: BioMAP Diversity Plus: LPS Assay for Interleukin-1 alpha (IL1a) Biomarker Activity (AID 2283080); details: primary human HUVEC with PBMC; actives raise or lower the signal
Procedure, shortened: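 Readout is IL-1a level by ELISA, 24 h post-dose, fitted as gain or loss relative to DMSO. System: LPS-activated human primary co-culture of vascular endothelium and peripheral blood mononuclear cells, with parallel SRB total-protein cytotoxicity.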

[15] = read-out: Monocyte Chemoattractant Protein-1 (MCP1), CCL2 (gene 6347); assay: BSK_LPS_MCP1: BioMAP Diversity Plus: LPS Assay for Monocyte Chemoattractant Protein-1 (MCP1) Biomarker Activity (AID 2283081); details: primary human HUVEC with PBMC; actives raise or lower the signal;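 for AC50: secreted MCP-1 protein quantified by ELISA in culture supernatant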
Procedure, shortened: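 Secreted MCP-1 read by ELISA at 24 h post-dosing in an LPS-activated co-culture of endothelial cells with peripheral blood mononuclear cells. Fits run in both directions, DMSO as baseline; parallel SRB staining tracks overt cytotoxicity.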

[16] = BSK_LPS_PGE2: BioMAP Diversity Plus: LPS Assay for Prostaglandin E2 (PGE2) Biomarker Activity (AID 2283082); details: primary human HUVEC with PBMC; actives raise or lower the signal;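 for AC50: secreted prostaglandin E2 measured by ELISA in LPS-stimulated co-culture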
Procedure, shortened: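 HUVEC plus PBMC co-culture stimulated with LPS; secreted PGE2 quantified by ELISA 24 h after chemical dosing. Activity fitted bidirectionally against DMSO as negative control and baseline; parallel SRB total-protein staining served as cytotoxicity check.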

[17] = read-out: Macrophage colony-stimulating factor (MCSF), CSF1 (gene 1435); assay: BSK_LPS_MCSF: BioMAP Diversity Plus: LPS Assay for Macrophage colony-stimulating factor (MCSF) Biomarker Activity (AID 2283083); details: primary human HUVEC with PBMC; actives raise or lower the signal
Procedure, shortened: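 Bidirectional fitting against DMSO was applied to M-CSF levels read by ELISA at 24 h post-dose. The system pairs human umbilical vein endothelium with peripheral blood mononuclear cells; parallel SRB staining tracked cytotoxicity.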

[18] = read-out: Matrix Metallopeptidase 9 (MMP9), MMP9 (gene 4318); assay: BSK_KF3CT_MMP9: BioMAP Diversity Plus: KF3CT Assay for Matrix Metallopeptidase 9 (MMP9) Biomarker Activity (AID 2283074); details: primary human keratinocytes with fibroblasts; actives raise or lower the signal;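 for AC50: MMP9 protein level quantified by ELISA in the co-culture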
Procedure, shortened: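 Human keratinocyte and foreskin fibroblast co-culture exposed to chemicals for 24 h; MMP9 biomarker measured by ELISA, bidirectional fitting relative to DMSO; cytotoxicity tracked by SRB total protein staining in parallel cultures.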

[19] = read-out: Transforming growth factor beta 1 (TGFb1), TGFB1 (gene 7040); assay: BSK_KF3CT_TGFb1: BioMAP Diversity Plus: KF3CT Assay for Transforming growth factor beta 1 (TGFb1) Biomarker Activity (AID 2283072); details: primary human keratinocytes with fibroblasts; actives raise or lower the signal
Procedure, shortened: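 Human keratinocyte plus foreskin fibroblast primary co-culture, dosed with chemical for 24 h. TGF-b1 quantified by ELISA. Activity fitted bidirectionally against DMSO negative control as baseline.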

Measured: AC50

Sequence of E-selectin (Homo sapiens) (P16581 whole entry, looked up): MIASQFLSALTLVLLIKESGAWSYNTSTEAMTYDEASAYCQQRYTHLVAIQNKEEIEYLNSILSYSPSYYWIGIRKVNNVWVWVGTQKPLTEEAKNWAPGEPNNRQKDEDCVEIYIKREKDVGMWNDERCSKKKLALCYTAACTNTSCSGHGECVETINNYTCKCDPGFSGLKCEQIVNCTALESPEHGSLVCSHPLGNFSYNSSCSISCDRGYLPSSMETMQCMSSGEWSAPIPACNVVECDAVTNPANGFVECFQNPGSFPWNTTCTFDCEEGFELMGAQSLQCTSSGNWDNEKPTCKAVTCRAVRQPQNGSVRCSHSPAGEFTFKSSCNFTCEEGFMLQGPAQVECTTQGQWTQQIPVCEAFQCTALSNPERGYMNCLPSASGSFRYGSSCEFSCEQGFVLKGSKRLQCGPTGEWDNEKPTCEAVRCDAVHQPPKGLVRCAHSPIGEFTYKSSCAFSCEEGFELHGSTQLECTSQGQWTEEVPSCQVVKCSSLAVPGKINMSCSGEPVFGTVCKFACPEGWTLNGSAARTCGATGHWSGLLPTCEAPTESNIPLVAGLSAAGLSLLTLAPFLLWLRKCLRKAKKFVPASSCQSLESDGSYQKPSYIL

CCOC(=O)CCN(SN(C)C(=O)Oc1cccc2c1OC(C)(C)C2)C(C)C
active: [2] 28.7 µM
not listed: [18] | [19]
inactive: all other assays above

[Cl][Sn]([c]1ccccc1)([c]1ccccc1)[c]1ccccc1
inactive: [16]
active: [1] 0.103 µM | [2] 0.114 µM | [3] 0.334 µM | [4] 0.14 µM | [5] 0.183 µM | [6] 0.127 µM | [7] 0.209 µM | [8] 0.19 µM | [9] 0.168 µM | [10] 0.117 µM | [11] 0.305 µM | [12] 0.577 µM | [13] 1.08 µM | [14] 0.154 µM | [15] 0.258 µM | [17] 0.138 µM

Cc1cc(Cl)ccc1OC(C)C(=O)O (stereo not drawn)
not listed: [19]
inactive: all other assays above

O=C(Cc1ccccc1)OCCc1ccccc1
active: [14] 3.97 µM
inactive: [1] | [2] | [3] | [4] | [5] | [6] | [7] | [8] | [18] | [9] | [10] | [11] | [12] | [13] | [14] | [15] | [16] | [17]

Oc1c(Br)cc(Br)cc1Br
active: [2] 20 µM | [4] 31.6 µM | [10] 13.9 µM
not listed: [18] | [19]
inactive: all other assays above

CC(C)=CC1C(C(=O)OCc2cccc(Oc3ccccc3)c2)C1(C)C (stereo not drawn)
active: [2] 12.5 µM | [7] 2.81 µM
not listed: [18] | [19]
inactive: all other assays above

Cc1ccccc1OP(=O)(Oc1ccccc1C)Oc1ccccc1C
active: [1] 12.7 µM | [2] 6.03 µM | [4] 14.7 µM | [5] 20 µM | [6] 11.3 µM | [7] 5.54 µM | [8] 12.1 µM | [18] 5.56 µM | [9] 20 µM | [10] 9.38 µM | [11] 9.59 µM | [12] 12.6 µM | [13] 12.3 µM | [14] 11 µM | [15] 12.7 µM | [17] 11.2 µM
inactive: [3] | [16]

Cc1ccc2nc3sc(=O)sc3nc2c1
active: [3] 3.16 µM | [6] 5 µM | [7] 2.5 µM | [10] 4.27 µM | [11] 8.18 µM | [13] 3.67 µM | [14] 7.83 µM | [15] 6.93 µM | [16] 1.2 µM
inactive: [1] | [2] | [4] | [5] | [8] | [9] | [12] | [17]

NC(=O)CCl
not listed: [18]
inactive: all other assays above

C#CCOC(=O)/C=C(C)/C=C/CC(C)CCCC(C)C (stereo not drawn)
active: [2] 11.6 µM | [10] 20 µM | [11] 20 µM | [12] 0.242 µM
not listed: [19]
inactive: all other assays above

CCCCCCCCCCCCN(C)C
not listed: [18] | [19]
inactive: all other assays above
